Screen size: about 51,000 sequences; about 3,800 (7.5%) were called active. No stated cut-off is given here; in the data, active = GI50 up to about 1.1 µM and inactive = higher. Shown is part of a subset that was picked to be rich in actives. Entries with a potency or affinity are not part of this list.
Test system: A498

Substance	GI50 [µM]
[Bis(aminomethyl)pentamethylenesilane]tetrachloropaltinum(IV), CHEMBL2146204	0.132
[Bis(aminomethyl)pentamethylenesilane]dichloropaltinum(II), CHEMBL2146202	0.279
[Bis(aminomethyl)dimethylsilane]tetrachloroplatinum(IV), CHEMBL2146190	15.5
mu-(1,7-nanodiamine-N,N')bis-(cis-aminedichloroplatimum (II)), CHEMBL2146215	66.5
[Bis(aminomethyl)tetramethylenesilane]dichloropaltinum(II), CHEMBL2146205	32.8
[Bis(aminomethyl)tetramethylenesilane]tetrachloropaltinum(IV), CHEMBL2146189	1.64
CISPLATIN, CHEMBL11359	8.24

— ChEMBL document CHEMBL1201862, “PubChem BioAssay data set” (2004)
